Potency and affinity values are given separately.
How the values were obtained:
[1] = system: Klebsiella pneumoniae; settings: Concentration 32 ug.mL-1; ASSAY_TEST Inhibition of Bacterial Growth; detection method Absorption (OD600); MEDIA CAMHB; plate type 384well; NBS; CORNING #3640; time 18 hr
[2] = system: Candida albicans; settings: 32 ug/mL
[3] = system: Cryptococcus neoformans; settings: Concentration 32 ug.mL-1; ASSAY_TEST Inhibition of Fungal Growth; detection method Resazurin; Absorption (OD600-OD570); plate type 384well; NBS; CORNING #3640

Row | SMILES | Inhibition [1] | Inhibition [2] | Inhibition [3]
1 | CC1=C(C(=O)O[C@@H]2C[C@@]3(C)CC[C@H]2C3(C)C)C(c2ccccc2)C(C#N)=C(N)O1 (stereo partly specified) | -1.66% | 15.2% | -2.45%
2 | N#C[C@]1(Br)C(=N)Oc2ccc3ccccc3c2[C@@H]1c1ccc([N+](=O)[O-])cc1 | 5.78% | 6.21% | -3.1%
3 | CN(C)c1nc(N)c(C#N)c(-c2ccccc2)c1C#N | -2.21% | 0.74% | -0.79%
4 | CC(=O)Oc1ccc(C=C2N=C(c3ccccc3)OC2=O)cc1 | -12.75% | -0.21% | -12.33%
5 | COc1ccc(C2C(C#N)=C(N)Oc3ccc4ccccc4c32)cc1OC (stereo unspecified) | 12.8% | 5.6% | -62.6%
6 | C#CCNC(=O)c1cc2cc(OCCCC3CCN(Cc4ccccc4)CC3)ccc2[nH]1 | 4.92% | 1.71% | -106.43%
7 | N#CC1(Br)C(=NBr)Oc2ccc3ccccc3c2C1c1ccccc1 (stereo unspecified) | -3% | 3.44% | -1.83%
8 | O=C1NC(=S)N/C1=C\c1c[nH]c2ccccc12 | 4.51% | -0.31% | -1.8%
9 | COc1cccc(C2c3c(ccc4ccccc34)OC(=NBr)C2(Br)C#N)c1 (stereo unspecified) | 33.1% | 26.4% | -22.56%
10 | COc1nc(N)c(C#N)cc1C#N | 5.43% | 3.36% | -30.91%
11 | CCOC(=O)/C(=C\c1ccccc1)C(=O)c1ccccc1 | -3.55% | 3.73% | -2.93%
12 | COc1ccc(C2c3c(nc4c(c3N)CCCC4)Oc3ccc4ccccc4c32)c(OC)c1 (stereo unspecified) | 6.37% | 10.9% | 16.32%

From ChEMBL document CHEMBL4513135, “CO-ADD screening of IQOG CSIS (Spain) compounds”
